Laboratory results as given in the supplement of paper PMC8975748.
Structures can show the parent of a compound that is named as a salt. ± gives the standard deviation of the averaged measurements.

What was measured:
[1] = test system: Saccharomyces cerevisiae BY4741 SeMeCo community; experiment: mean cell size (pixel area) (pixels); higher = larger cells; settings: 10 µM; 24 h; SM minimal medium
Summary of the method: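 Drug was acoustically predosed into 384-well plates to a final 10 µM in SM medium, and each well received 70 µl of Saccharomyces cerevisiae BY4741 diluted to OD600 = 0.3 from an overnight preculture at OD600 = 1.0. This four-plasmid fluorescent community carries one fluorescent marker per plasmid, and each plasmid complements one auxotrophy. After 24 h, the cells were fixed with paraformaldehyde and imaged by automated confocal microscopy, and Harmony analysis yielded mean cell pixel area per well. Each value is averaged over 3 replicates. Same SeMeCo high-content imaging drug screen: Selleck FDA-approved drugs at 10 µM, 24 h in SM medium, 384-well plates, 3 replicates.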

[2] = test system: Saccharomyces cerevisiae BY4741 SeMeCo community; experiment: z-score of prototroph abundance vs DMSO median; higher = larger share of this subpopulation than in DMSO controls; settings: 10 µM; 24 h; SM minimal medium; subpopulation (auxotrophy): Prototroph
Summary of the method: (§1)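 Automated confocal microscopy of paraformaldehyde-fixed cells was used to follow a Saccharomyces cerevisiae BY4741 community carrying four plasmids, each restoring one auxotrophy and encoding a distinct fluorescent protein. The community was pre-grown overnight to OD600 1.0, diluted to 0.3, and added at 70 µl to 384-well plates acoustically predosed with library drugs (10 µM final) for 24 h of growth in minimal SM medium. Single-auxotroph fluorescent strains set thresholds and autofluorescence correction, and each subpopulation's abundance was scored as a z-score against the vehicle-well median.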

[3] = test system: Saccharomyces cerevisiae BY4741 SeMeCo community; experiment: z-score of subpopulation abundance vs DMSO median, subpopulation auxotrophic for M; higher = larger share of this subpopulation than in DMSO controls; settings: 10 µM; 24 h; SM minimal medium; subpopulation (auxotrophy): M
Summary of the method: as §1

[4] = test system: Saccharomyces cerevisiae BY4741 SeMeCo community; experiment: z-score of subpopulation abundance vs DMSO median, subpopulation auxotrophic for L; higher = larger share of this subpopulation than in DMSO controls; settings: 10 µM; 24 h; SM minimal medium; subpopulation (auxotrophy): L
Summary of the method: as §1

[5] = test system: Saccharomyces cerevisiae BY4741 SeMeCo community; experiment: z-score of subpopulation abundance vs DMSO median, subpopulation auxotrophic for H; higher = larger share of this subpopulation than in DMSO controls; settings: 10 µM; 24 h; SM minimal medium; subpopulation (auxotrophy): H
Summary of the method: as §1

[6] = test system: Saccharomyces cerevisiae BY4741 SeMeCo community; experiment: z-score of subpopulation abundance vs DMSO median, subpopulation auxotrophic for LU; higher = larger share of this subpopulation than in DMSO controls; settings: 10 µM; 24 h; SM minimal medium; subpopulation (auxotrophy): LU
Summary of the method: as §1

[7] = test system: Saccharomyces cerevisiae BY4741 SeMeCo community; experiment: z-score of subpopulation abundance vs DMSO median, subpopulation auxotrophic for HU; higher = larger share of this subpopulation than in DMSO controls; settings: 10 µM; 24 h; SM minimal medium; subpopulation (auxotrophy): HU
Summary of the method: as §1

[8] = test system: Saccharomyces cerevisiae BY4741 SeMeCo community; experiment: z-score of subpopulation abundance vs DMSO median, subpopulation auxotrophic for UM; higher = larger share of this subpopulation than in DMSO controls; settings: 10 µM; 24 h; SM minimal medium; subpopulation (auxotrophy): UM
Summary of the method: as §1

[9] = test system: Saccharomyces cerevisiae BY4741 SeMeCo community; experiment: z-score of subpopulation abundance vs DMSO median, subpopulation auxotrophic for HLU; higher = larger share of this subpopulation than in DMSO controls; settings: 10 µM; 24 h; SM minimal medium; subpopulation (auxotrophy): HLU
Summary of the method: as §1

[10] = test system: Saccharomyces cerevisiae BY4741 SeMeCo community; experiment: z-score of subpopulation abundance vs DMSO median, subpopulation auxotrophic for HLM; higher = larger share of this subpopulation than in DMSO controls; settings: 10 µM; 24 h; SM minimal medium; subpopulation (auxotrophy): HLM
Summary of the method: as §1

[11] = test system: Saccharomyces cerevisiae BY4741 SeMeCo community; experiment: z-score of subpopulation abundance vs DMSO median, subpopulation auxotrophic for HUM; higher = larger share of this subpopulation than in DMSO controls; settings: 10 µM; 24 h; SM minimal medium; subpopulation (auxotrophy): HUM
Summary of the method: as §1

[12] = test system: Saccharomyces cerevisiae BY4741 SeMeCo community; experiment: z-score of subpopulation abundance vs DMSO median, subpopulation auxotrophic for LUM; higher = larger share of this subpopulation than in DMSO controls; settings: 10 µM; 24 h; SM minimal medium; subpopulation (auxotrophy): LUM
Summary of the method: as §1

[13] = test system: Saccharomyces cerevisiae BY4741 SeMeCo community; experiment: z-score of subpopulation abundance vs DMSO median, subpopulation auxotrophic for HLUM; higher = larger share of this subpopulation than in DMSO controls; settings: 10 µM; 24 h; SM minimal medium; subpopulation (auxotrophy): HLUM
Summary of the method: as §1

[14] = test system: Saccharomyces cerevisiae BY4741 SeMeCo community; experiment: z-score of subpopulation abundance vs DMSO median, subpopulation auxotrophic for U; higher = larger share of this subpopulation than in DMSO controls; settings: 10 µM; 24 h; SM minimal medium; subpopulation (auxotrophy): U
Summary of the method: as §1

[15] = test system: Saccharomyces cerevisiae BY4741 SeMeCo community; experiment: z-score of subpopulation abundance vs DMSO median, subpopulation auxotrophic for LM; higher = larger share of this subpopulation than in DMSO controls; settings: 10 µM; 24 h; SM minimal medium; subpopulation (auxotrophy): LM
Summary of the method: as §1

[16] = test system: Saccharomyces cerevisiae BY4741 SeMeCo community; experiment: z-score of subpopulation abundance vs DMSO median, subpopulation auxotrophic for HM; higher = larger share of this subpopulation than in DMSO controls; settings: 10 µM; 24 h; SM minimal medium; subpopulation (auxotrophy): HM
Summary of the method: as §1

[17] = test system: Saccharomyces cerevisiae BY4741 SeMeCo community; experiment: z-score of subpopulation abundance vs DMSO median, subpopulation auxotrophic for HL; higher = larger share of this subpopulation than in DMSO controls; settings: 10 µM; 24 h; SM minimal medium; subpopulation (auxotrophy): HL
Summary of the method: as §1

Row | Structure (SMILES) | mean cell size [1] | z-score of prototroph abundance [2] | z-score of subpopulation abundance [3] | z-score of subpopulation abundance [4] | z-score of subpopulation abundance [5] | z-score of subpopulation abundance [6] | z-score of subpopulation abundance [7] | z-score of subpopulation abundance [8] | z-score of subpopulation abundance [9] | z-score of subpopulation abundance [10] | z-score of subpopulation abundance [11] | z-score of subpopulation abundance [12] | z-score of subpopulation abundance [13] | z-score of subpopulation abundance [14] | z-score of subpopulation abundance [15] | z-score of subpopulation abundance [16] | z-score of subpopulation abundance [17]
1 | CCOC(=O)c1c(CSc2ccccc2)n(C)c2cc(Br)c(O)c(CN(C)C)c12 [Arbidol HCl] | 12.6 ± 0.16 | -0.66 | 0.41 | -0.99 | 0.13 | -0.24 | 0.91 | 0.68 | 0.12 | 0.87 | 0.09 | -0.37 | 0.15 |  |  |  | 
2 | C=C1c2cccc(O)c2C(O)=C2C(=O)[C@]3(O)C(O)=C(C(N)=O)C(=O)[C@@H](N(C)C)[C@@H]3[C@@H](O)[C@H]12 [Methacycline HCl] |  | 0.09 | 0.2 | 1.08 | 2.58 | -0.95 | -0.49 | -0.59 | -0.87 | 0.92 | -0.03 | -0.23 | -0.19 | -0.83 | 0.5 | 0.54 | 1.43
3 | CC1(C)S[C@@H]2[C@H](NC(=O)[C@H](C(=O)O)c3ccsc3)C(=O)N2[C@H]1C(=O)O [Ticarcillin sodium] |  |  | 1.32 | 2.72 | 0.6 | 1.74 | -0.4 | -0.45 | 1.46 | 1.43 | 0.83 | 1.35 | 1.75 | -0.93 | 2.06 | 0.42 | 2.48
4 | CN1C2CCCC1CC(NC(=O)c1nn(C)c3ccccc13)C2 (configuration not stated) [Granisetron HCl] |  | -0.01 | -0.02 | 0.65 | 1.08 | -0.06 | -0.52 | -0.36 | 0.66 | -0.26 | 0.03 |  | -0.37 | -1.1 | 0.45 | 0.45 | 0.42
5 | Clc1ccc(COC(Cn2ccnc2)c2ccc(Cl)cc2Cl)c(Cl)c1 (configuration not stated) [Miconazole Nitrate] |  | -8.17 | -6.38 | -2.76 | 29.9 | -0.2 | 15.7 | 1.18 | 11.6 | 19.4 | 6.7 |  | 9.42 | 3.11 | -3.18 | 0.3 | 9.42
6 | CCCc1nc(C)c2c(=O)nc(-c3cc(S(=O)(=O)N4CCN(CC)CC4)ccc3OCC)[nH]n12 [Vardenafil HCl Trihydrate] |  | -0.75 | 0.64 | 0.04 |  | 0.67 | 1.92 | 0.56 | 0.57 | -0.16 | 0.81 | -0.24 | 0.24 | 1.19 | -1.19 | 0.87 | -0.13
7 | CC(C)c1c(C(=O)Nc2ccccc2)c(-c2ccccc2)c(-c2ccc(F)cc2)n1CC[C@@H](O)C[C@@H](O)CC(=O)O [Atorvastatin Calcium] |  | -7.41 | 0.46 | 0.91 | 7.9 | 2.65 | 7.9 | 4.62 | 8.01 | 9.32 | 7.67 | 4.29 | 4.28 | 0.01 | 2.22 | 9.85 | 6.43
8 | O=c1ccn(C2CC(O)C(CO)O2)c(=O)[nH]1 (configuration not stated) [2-deoxyuridine] |  | 0.08 | 0.17 | 1.75 | 0.07 | 0.31 | -1.08 | -0.82 | 0.49 | 0.54 | -0.27 |  | 0.04 | -1.16 | 0.89 | 0.04 | 1.21
9 | Nc1nc(/C(=C/CC(=O)O)C(=O)N[C@@H]2C(=O)N3C(C(=O)O)=CCS[C@H]23)cs1 [Ceftibuten dihydrate] | 12.6 ± 0.21 | 0.52 | 0.21 | 0.22 | -0.33 | -0.12 | -0.31 | -0.49 | -0.13 | 0.65 | -1.27 | 0.4 | 0.51 | -0.28 |  |  | -0.1
10 | CC(=O)[C@@]1(O)CC[C@H]2[C@@H]3C[C@H](C)C4=CC(=O)CC[C@]4(C)[C@H]3CC[C@@]21C [Medroxyprogesterone] |  | -0.12 | 0.07 | 0.51 | -0.26 | 0.44 | 0.01 | -0.35 | 1.06 | 0.49 | -0.08 | 0.93 | 0.34 | 0.2 | 0.45 | -0.02 | 0.3
11 | O=C1C(=O)c2ccccc2C(O)=C1C1CCC(c2ccc(Cl)cc2)CC1 (configuration not stated) [Atovaquone] |  | -0.82 | -0.46 | 1.54 | 1.46 | 0.47 | 0.94 | 0.03 | 1.94 | 0.84 | 0.71 | 1.22 | 0.68 | -0.2 | 1.39 | 0.9 | 1.12
12 | C=CC(C)(O)CCC=C(C)C (configuration not stated) [Linalool] |  |  | 0.32 | -0.24 | -0.37 | 0.53 | 0.69 | 0.7 | -0.06 | -0.24 | -0.24 | -0.39 | -0.32 | 1.02 | -0.19 | -0.25 | -0.47
13 | CC(=O)OCC(COC(C)=O)OC(C)=O [Triacetin] |  | 0.21 | -0.16 | -0.06 | 0.22 | -0.81 | 0.55 | -0.42 | -1.12 | -0.57 | 0.7 | 0.32 | -0.48 | 0.01 | 0.2 | 0.03 | -0.02
14 | COCCCOc1ccnc(C[S+]([O-])c2nc3ccccc3[nH]2)c1C (configuration not stated) [Rabeprazole] | 12.5 ± 0.21 |  | -1.07 | 1.62 | 2.01 | 1.56 | 0.85 | -0.92 | 1.71 | 0.32 | 0.23 | 0.63 | 0 | 0.43 |  |  | 1.62
